# Assay outcomes from PubChem.
# Jurkat autofluor: autofluorescence counter-screen for VLA-4 integrin assays. Jurkat cells, compound autofluorescence, flow cytometry; stronger effect = higher value; 1 = vehicle-only cell background. fluorescence ratio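 (tested at 10 µM compound in the well)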. hit rate 0.61% among 24,000;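 active means fluorescence ratio above 2.44, which is 1 plus 3 SD of all ratios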;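 further: green fluorescence of cells measured with 488 nm excitation and 530 nm emission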
# FPR ligand: binds the human formylpeptide receptor FPR; inhibition, % (test concentration not listed); P21462; hit rate 0.74% among 24,000; FPR-expressing cells, fluorescent ligand binding, flow cytometry;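 further: 0% = buffer wells and 100% = receptor blocker peptide wells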
# VLA-4 antagonist: inhibition of LDV-FITC ligand binding to human VLA-4 integrin; hit rate 0.2% among 24,000; inhibition, % at 10 µM (by protocol); Jurkat cells, LDV-FITC binding with Mn2+, flow cytometry; 100% = Mn2+-driven binding gain fully reversed; AID 529;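 active means inhibition above 50%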;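 further: 0% = Mn2+ stimulated cells lacking compound and 100% = ligand binding without Mn2+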
# Target sequence (P13612 whole entry, looked up): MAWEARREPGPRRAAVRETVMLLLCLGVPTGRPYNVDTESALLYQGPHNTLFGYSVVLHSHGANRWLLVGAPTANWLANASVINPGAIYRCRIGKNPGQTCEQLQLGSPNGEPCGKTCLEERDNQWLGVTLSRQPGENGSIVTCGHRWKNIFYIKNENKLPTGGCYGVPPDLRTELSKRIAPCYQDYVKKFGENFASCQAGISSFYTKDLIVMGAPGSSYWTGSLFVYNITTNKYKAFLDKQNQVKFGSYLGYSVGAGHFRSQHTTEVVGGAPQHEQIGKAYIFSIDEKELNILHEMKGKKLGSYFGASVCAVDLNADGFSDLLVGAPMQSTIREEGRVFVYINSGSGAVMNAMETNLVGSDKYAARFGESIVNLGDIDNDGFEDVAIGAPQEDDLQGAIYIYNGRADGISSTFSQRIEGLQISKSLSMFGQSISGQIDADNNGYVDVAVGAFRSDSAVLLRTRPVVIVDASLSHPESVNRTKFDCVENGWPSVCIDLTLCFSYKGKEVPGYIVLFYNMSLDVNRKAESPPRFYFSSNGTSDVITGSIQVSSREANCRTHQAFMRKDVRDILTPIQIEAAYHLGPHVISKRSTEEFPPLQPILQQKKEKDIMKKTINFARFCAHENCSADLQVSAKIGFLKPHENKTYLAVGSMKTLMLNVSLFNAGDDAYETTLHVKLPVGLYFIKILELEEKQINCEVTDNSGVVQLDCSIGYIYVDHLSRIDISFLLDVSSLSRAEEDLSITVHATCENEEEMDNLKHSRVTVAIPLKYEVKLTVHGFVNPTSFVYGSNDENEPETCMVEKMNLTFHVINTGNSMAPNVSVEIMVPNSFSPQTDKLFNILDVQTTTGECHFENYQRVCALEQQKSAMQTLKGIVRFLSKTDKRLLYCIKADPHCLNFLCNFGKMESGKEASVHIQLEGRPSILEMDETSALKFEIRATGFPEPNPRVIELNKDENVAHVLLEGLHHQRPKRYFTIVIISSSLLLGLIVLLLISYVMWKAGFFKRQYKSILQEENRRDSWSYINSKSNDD
# FPRL1 binder: human FPRL1 ligand, with FPR counter-screen; P25090; FPRL1-expressing cells, fluorescent ligand binding inhibition, flow cytometry; inhibition, % (no concentration beside the values); hit rate 0.3% among 24,000; AID 441;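 further: 0% = buffer alone and 100% = receptor blocker peptide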
# VLA-4 agonist: allosterically activates the human VLA-4 integrin. AID 528. Jurkat cells, LDV-FITC binding, flow cytometry. 24,000 tested, under 10 active. activation, % at 10 µM (by protocol);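 active means fluorescent ligand binding to cells raised by more than 40% of the manganese-induced maximum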;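 further: 0% = ligand binding without compound and 100% = manganese-stimulated maximal binding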
# Active calls of the source: *. The list is not random: actives were taken first. Their share in the collection is about 1.4%. Unless noted, no stated cut-off is given here; in the data, active means inhibition above about 30%; inconclusive means no clear call, values can overlap the other calls; inactive means below that.
SMILES,Jurkat autofluor,FPR ligand,VLA-4 antagonist,FPRL1 binder,VLA-4 agonist
COc1cccc(C2=NOC(C(=O)N3CCC4(CC3)OCCO4)C2)c1 (stereo not given),1.1,-1,12,0,1
O=c1c2ccccc2[se]n1-c1ccccc1,1.1,-2,-68,5,40*
